Laboratory results published in PubChem BioAssay AID1619 (SRMLSC, 2009).
Out of some 220,000 compounds screened, about 830 (0.38%) were called active.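 The calls were made as follows: active = compound inhibiting the enzyme by more than half at any dose during confirmatory dose-response retesting; inconclusive = strong single-dose inhibitors picked by rank but not retested; inactive = the rest.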 Only a sample is shown. Measured potencies and affinities stand elsewhere.

What follows are compounds tested against Leucine aminopeptidase (Plasmodium falciparum (isolate 3D7)) (UniProt Q8IL11) (assay: P. falciparum M17LAP inhibitors, primary screen, biochemical, fluorogenic H-Leu-NHMec substrate, 1536-well (AID 1619;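 also: plate controls were full reaction with DMSO carrier for no effect and no enzyme background for full effect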)). Details: recombinant M17LAP, H-Leu-NHMec fluorogenic kinetic assay; at 30 µM; stronger effect = higher value.
Chain of Leucine aminopeptidase (Plasmodium falciparum (isolate 3D7)) (Q8IL11 whole entry, looked up): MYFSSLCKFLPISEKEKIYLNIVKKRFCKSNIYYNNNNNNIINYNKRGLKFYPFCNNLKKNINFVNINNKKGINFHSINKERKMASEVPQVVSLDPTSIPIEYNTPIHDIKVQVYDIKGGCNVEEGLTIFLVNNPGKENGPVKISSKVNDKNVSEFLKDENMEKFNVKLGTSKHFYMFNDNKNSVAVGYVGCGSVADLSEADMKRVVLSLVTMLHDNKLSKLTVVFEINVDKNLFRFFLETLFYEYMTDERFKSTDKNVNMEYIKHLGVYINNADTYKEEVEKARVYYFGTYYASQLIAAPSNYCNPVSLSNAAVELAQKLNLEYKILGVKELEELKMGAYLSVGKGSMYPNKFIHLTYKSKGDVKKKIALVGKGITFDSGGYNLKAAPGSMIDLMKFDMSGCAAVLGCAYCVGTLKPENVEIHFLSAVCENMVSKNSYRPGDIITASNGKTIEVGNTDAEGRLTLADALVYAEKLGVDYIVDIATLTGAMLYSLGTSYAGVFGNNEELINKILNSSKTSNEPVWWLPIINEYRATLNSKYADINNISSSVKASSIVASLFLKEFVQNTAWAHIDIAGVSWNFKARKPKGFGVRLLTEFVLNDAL
In the case of CCc1nc2c(c(=O)c3ccccc3n2C)c(=O)n1C1CCCCCC1, the inhibition is reported as 11% (inactive). In the case of O=C(Nc1ccncc1)c1cccc2ccccc12, the inhibition is reported as 7% (inactive). With Cc1nc(NC(=O)Nc2ccc(Cl)cc2)sc1C the inhibition was 2.28% (inactive). With N#CC(C#N)=C1C=C2C=C(N3CCCCCC3)CCC2CC1 (centres undefined) the inhibition was 10.6% (inactive). In the case of N#CC(C#N)=C1C=C2C=C(N3CCCCC3)CCC2CC1 (centres undefined), the inhibition is reported as 0.1% (inactive). In the case of O=C1c2ccccc2C(=O)c2cc(S(=O)(=O)Nc3ccccc3)ccc21, the inhibition is reported as 9.48% (inactive). O=C(Nc1ccc(Cl)cc1)OCc1cn(-c2ccccc2)nn1 was tested, and the inhibition was 6.64% (inactive). For CCSc1nnc(-c2cc(Br)ccc2N=Cc2c(C)[nH]n(-c3ccccc3)c2=O)c(=O)[nH]1, the inhibition was 0.47% (inactive). In the case of Cc1nn(-c2ccccc2)c(C)c1/C=N/O, the inhibition is reported as 4.53% (inactive). For CCOc1ccc(Oc2c(/C=N/NC(N)=O)c(C)nn2-c2ccccc2)cc1, the inhibition was 3.82% (inactive). With Cc1ccccc1-c1n[nH]c(=S)n1/N=C/c1c(C)nn(-c2ccccc2)c1C the inhibition was 6.29% (inactive). In the case of Cc1nn(-c2ccccc2)c(C)c1/C=N/n1c(-c2ccccc2Br)n[nH]c1=S, the inhibition is reported as -1.13% (inactive). With C=CCSc1nnc(-c2ccccc2N=Cc2c(C)[nH]n(-c3ccccc3)c2=O)c(=O)[nH]1 the inhibition was 56.2% (inactive). In the case of CC(C)[C@H](NC(=O)[C@H](CCCN=C(N)N)NC(=O)NC(Cc1ccccc1)C(=O)O)C(=O)NC(C=O)CCCN=C(N)N (some centres undefined), the inhibition is reported as 6.32% (inactive). For O=c1[nH]c(-c2ccc3c(c2)OCO3)nc2c1sc(=S)n2-c1ccccc1, the inhibition was -0.6% (inactive). Cc1cc(C(=O)O)ccc1-c1ccc(/C=C2\NC(=O)N(Cc3ccc(F)cc3)C2=O)o1 was tested, and the inhibition was 0.19% (inactive). In the case of Cc1ccc(CN2C(=O)N/C(=C\c3ccc(-c4ccc(C(=O)O)cc4C)o3)C2=O)cc1, the inhibition is reported as 4.73% (inactive). For Nc1cnc(CNc2ccccc2Cl)cn1, the inhibition was 4.54% (inactive). With CCn1c(N2CCN(S(=O)(=O)c3ccc(F)cc3)CC2)nc2ccccc21 the inhibition was 2.95% (inactive). In the case of CC(=O)Nc1ccc(NC(=O)COC(=O)c2n[nH]c3ccccc23)cc1, the inhibition is reported as 2.47% (inactive). With Nc1nonc1-c1nc2ccccc2n1CC(=O)N/N=C/c1ccc(-c2cccc(C(=O)O)c2)o1 the inhibition was 31.4% (inactive). Nc1nonc1-c1nc2ccccc2n1CC(=O)N/N=C\c1ccc(-c2ccc(Cl)cc2)o1 was tested, and the inhibition was 3.34% (inactive). COc1cccc(C(=O)COC(=O)C(C)N2C(=O)C3C4C=CC(C4)C3C2=O)c1 (centres undefined) was tested, and the inhibition was 4% (inactive). In the case of CC1CCc2nc(NCCO)nc(C(F)(F)F)c2C1 (centres undefined), the inhibition is reported as 7.69% (inactive). For COc1ccccc1CCc1nnc(CCC(=O)N(C)Cc2ccncc2C)o1, the inhibition was -1.17% (inactive). Cc1ccc2oc(=S)n(C)c2c1 was tested, and the inhibition was 3.68% (inactive). In the case of O=C(CSc1nnc(-c2ccc(O)cc2)n1Cc1ccco1)c1ccccc1, the inhibition is reported as 5.35% (inactive). For CCOC(=O)c1c(NC(=S)Nc2ccc(Cl)cc2)sc(C)c1C, the inhibition was 12.6% (inactive). For CCOC(=O)c1c(NC(=S)Nc2ccccc2)sc(C)c1C, the inhibition was 26.5% (inactive). In the case of NC(=O)c1c(NC(=S)Nc2ccccc2)sc2c1CCCC2, the inhibition is reported as 16.9% (inactive). CCOC(=O)c1c(NC(=S)Nc2ccc(F)cc2)sc2c1CCC2 was tested, and the inhibition was 6.14% (inactive). In the case of OCCN1CCN(c2nc(-c3ccccc3)nc3c2oc2ccccc23)CC1, the inhibition is reported as 7.26% (inactive). For CNC(=O)N(C1=NCC(C)(C)S1)c1ccc(F)c(Cl)c1, the inhibition was -9.97% (inactive). With COc1cc(/C=N/Nc2ccc3ccccc3c2)ccc1OC(=O)c1ccco1 the inhibition was 0.98% (inactive). O=C(O)c1cc(N/N=C/c2ccncc2)ccc1Cl was tested, and the inhibition was 18.2% (inactive). O/N=C/c1ccc(OCc2ccccc2)c(Cl)c1 was tested, and the inhibition was 13.4% (inactive). For COc1cc(/C=N/Nc2ccc(Cl)cc2)ccc1OC(=O)c1cccs1, the inhibition was 4.49% (inactive). In the case of COc1cc(/C=N/Nc2ccccc2)ccc1OC(=O)c1cccs1, the inhibition is reported as 1.12% (inactive). In the case of COc1cc(/C=N/Nc2cccc(C)c2)ccc1OC(=O)c1ccco1, the inhibition is reported as -4.8% (inactive). With O/N=C/c1ccc(OCc2ccccc2)c(Br)c1 the inhibition was 6.58% (inactive). For CSc1ccc(/C=N/Nc2ccc(Cl)c(C(=O)O)c2)cc1, the inhibition was 12.6% (inactive). In the case of O=[N+]([O-])c1ccc(C[n+]2cccc3ccccc32)cc1, the inhibition is reported as 1.34% (inactive). With O=C(CN1CCCCC1CO)c1ccc(OC(F)F)cc1 (centres undefined) the inhibition was 6.93% (inactive). With Cc1cc(NC(=O)CSc2ncnc3c2cnn3-c2cccc(Cl)c2)no1 the inhibition was 1.8% (inactive). In the case of CCn1cc(Br)c(C(=O)NC(C)c2ccccc2)n1 (centres undefined), the inhibition is reported as -36.5% (inactive). In the case of Cc1csc(NC(=O)C2CCN(S(=O)(=O)c3ccc4c(c3)oc(=O)n4C)CC2)n1, the inhibition is reported as 8.23% (inactive). For CC(C)(C)C(=O)N1N=C(c2cccc(NS(C)(=O)=O)c2)CC1c1cccs1 (centres undefined), the inhibition was 29.7% (inactive). O=C(CCNS(=O)(=O)c1cccs1)Nc1nccs1 was tested, and the inhibition was -0.31% (inactive). With O=C(Nc1n[nH]c(C2CCCCC2)n1)C1CCCCC1 the inhibition was -5.77% (inactive). With Nc1n[nH]c(C2CCCCC2)n1 the inhibition was -1.74% (inactive). Nn1c(SCc2ccccc2F)nnc1-c1ccncc1 was tested, and the inhibition was 1.35% (inactive). For CCOC(=O)c1sc(NC(=O)Cn2nnc3sc4c(c3c2=O)CCCC4)nc1C, the inhibition was -3.69% (inactive). For Cn1c(CNC(=O)c2ccco2)nnc1SCC(=O)Nc1cccc(Br)c1, the inhibition was 7.38% (inactive). C=CCn1c(CNC(=O)c2ccco2)nnc1SCC(=O)Nc1cccc(F)c1 was tested, and the inhibition was 14.5% (inactive). For CCCn1cnc2c(=S)nc(N)[nH]c21, the inhibition was 16.6% (inactive). With c1ccc(-c2nnc(N3CCOCC3)nc2-c2ccccc2)cc1 the inhibition was 5.71% (inactive). COc1ccc(N2CCN(c3nc(Cl)nc(N4CCOCC4)n3)CC2)cc1 was tested, and the inhibition was 11.3% (inactive). CC(C)c1ccc(-c2nc(N3CCCCCC3)nc3n[nH]c(N)c23)cc1 was tested, and the inhibition was 35.4% (inactive). In the case of COc1ccc(-c2cc(C(F)(F)F)nc(N3CCOCC3)n2)cc1, the inhibition is reported as 4.95% (inactive). With Nc1nc(N2CCOCC2)nc2ccccc12 the inhibition was -12% (inactive). For CC(C)c1ccc(-c2nc(N3CCCC3)nc3n[nH]c(N)c23)cc1, the inhibition was 27.7% (inactive). COCCNC(=S)NNc1ccccc1[N+](=O)[O-] was tested, and the inhibition was 0.4% (inactive). With CC(C)=NOc1nc(N2CCOCC2)nc(N2CCOCC2)n1 the inhibition was -6.17% (inactive). CCOC(=O)Cn1nnnc1CN(Cc1ccccc1)Cc1cc2cc(CC)ccc2[nH]c1=O was tested, and the inhibition was -7.17% (inactive). For CCOC(=O)c1sc(NC(=O)CC)c(C#N)c1C, the inhibition was -11.2% (inactive). For O=C(CN1C(=O)CCC1=O)Nc1ccc(Cc2ccc(NC(=O)CN3C(=O)CCC3=O)cc2)cc1, the inhibition was 1.75% (inactive). With N#Cc1c(NC(=O)CSc2ccccn2)oc(-c2ccccc2)c1-c1ccccc1 the inhibition was 3.85% (inactive). COC(=O)c1ccc(C)c(NC(=O)Cn2cnc3ccccc3c2=O)c1 was tested, and the inhibition was 54.1% (inactive). With O=C(Cn1cnc2cc([N+](=O)[O-])ccc2c1=O)Nc1ccc2c(c1)CCC2 the inhibition was 25.1% (inactive). With Cc1ccc(NC(=O)Cn2nnc3ccccc3c2=O)cc1 the inhibition was -0.57% (inactive). With N#Cc1c(NC(=O)CCn2cnc3ccccc3c2=O)oc(-c2ccccc2)c1-c1ccccc1 the inhibition was -1.46% (inactive). For O=C(Cn1cnc2ccccc2c1=O)Nc1ccc2c(c1)OCCO2, the inhibition was 5.1% (inactive). In the case of Cc1ccc(NC(=O)Cn2nnc3ccccc3c2=O)cc1C, the inhibition is reported as -2.19% (inactive). COc1ccc(NC(=O)Cn2cnc3ccccc3c2=O)cc1OC was tested, and the inhibition was 14.4% (inactive). With COC(=O)c1ccc(NC(c2ccc(Cl)cc2)P(=O)(OC)OC)cc1 (centres undefined) the inhibition was 4.43% (inactive). CS(=O)(=O)N(CC(=O)Nc1ccc(S(=O)(=O)N2CCCC2)cc1)c1ccccc1 was tested, and the inhibition was 1.45% (inactive). In the case of Cn1c(SCC(=O)C(C)(C)C)nnc1-c1ccc(F)cc1, the inhibition is reported as 0.55% (inactive). With CN(O)/C=C/C(=O)c1ccc(Br)cc1 the inhibition was -3.22% (inactive). With C[C@@H]1C[C@H](O)c2cc(Cl)ccc2N1 the inhibition was 5.04% (inactive). CCOC(=O)C1(CCCc2ccccc2)CCN(C(=O)CCc2cnccn2)CC1 was tested, and the inhibition was -4.8% (inactive). With CC(Oc1ccc2c(-c3ccccc3)cc(=O)oc2c1)C(=O)O (centres undefined) the inhibition was 36.3% (inactive). COc1ccc(-c2cc(=O)oc3cc(OCC(C)=O)ccc23)cc1 was tested, and the inhibition was 10.9% (inactive). In the case of N#C/C(=C\c1cn[nH]c1-c1ccccc1Br)C(=O)O, the inhibition is reported as 4.87% (inactive). For CCCc1cc(=O)n2[nH]c(NCc3ccccc3Cl)nc2n1, the inhibition was 23% (inactive). Cc1cccc(N(C(=O)c2csnn2)C(C(=O)NC(C)(C)C)c2cccs2)c1 (centres undefined) was tested, and the inhibition was 9.85% (inactive). CCc1nc(N2CCN(C(C)=O)CC2)c(C#N)c2c1COC(C)(C)C2 was tested, and the inhibition was -49.5% (inactive). O=C(c1cnn(-c2ccccc2)c1)c1ccccc1O was tested, and the inhibition was -6.3% (inactive). With O=C(c1cnn(C(=O)c2ccc(O)cc2)c1)c1ccccc1O the inhibition was -4.26% (inactive). CCCc1nnc(SCc2ccc(OC)cc2)n1N was tested, and the inhibition was 9.43% (inactive). In the case of COc1ccc(-c2nc(-c3cccc(C(F)(F)F)c3)no2)cc1OC, the inhibition is reported as -5.65% (inactive). For Cc1cccc(NC(=O)COc2ccc(/C=C\c3[nH]c(=O)[nH]c(=O)c3[N+](=O)[O-])cc2)c1, the inhibition was 23.7% (inactive). With NC(=O)CSc1nc(-c2ccccc2)c(-c2ccccc2)o1 the inhibition was -9.73% (inactive). CNC(=O)CSc1nc(-c2ccccc2)c(-c2ccccc2)o1 was tested, and the inhibition was 3.38% (inactive). In the case of CC(C)C(=O)Nc1ccc(NC(=O)c2ccccn2)cn1, the inhibition is reported as 7.94% (inactive). For CNC(=O)c1sccc1S(=O)(=O)Cc1c(Cl)cccc1Cl, the inhibition was 0.44% (inactive). COC(=O)c1cc(C)sc1NC(=O)C1C2C=CC(CC2)C1C(=O)O (centres undefined) was tested, and the inhibition was 47% (inactive). In the case of CCOC(=O)c1sc(NC(=O)C2C3C=CC(C3)C2C(=O)O)nc1C (centres undefined), the inhibition is reported as 3.83% (inactive). In the case of CCOC(=O)c1c(NC(=O)C2CC2)sc(C)c1CC, the inhibition is reported as -1.68% (inactive). In the case of CCOC(=O)c1c(NC(=O)C2C3C=CC(CC3)C2C(=O)O)sc(C)c1C (centres undefined), the inhibition is reported as 46.5% (inactive).
